esBAF inh – Bmi1 luciferase reporter increase in mESCs, primary screen, esBAF inhibitor project, mouse ES cells, Bmi1 luciferase knock-in, single point; actives 2% (n = 350,000); AID 602393, 2012; 24 h; 100% = twice the neutral-well signal; reporter increase, % at 12.5 µM; in the data active = activation above about 40%; inconclusive = no clear call, values can overlap the other calls;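 also: 0% = median of the plate's neutral control wells and 100% = double that signal; a rise in the Bmi1 reporter signal indicates esBAF inhibition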
Wnt act – Wnt/beta-catenin pathway activators, primary screen, cell-based, plate reader, single point | AID 743398, 2014 | Wnt/beta-catenin reporter cell assay, activator | activation, % at 9.35 µM | actives 1.2% (n = 300,000); in the data active = activation above about 30%, passing the limit was not always enough; inconclusive = no clear call, values can overlap the other calls;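 also: 0% = neutral control wells and 100% = positive control wells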
Statin myotox sup – suppressors of statin myotoxicity in C2C12 myotubes, primary screen, cell-based, single point, plate reader. C2C12 myotubes + simvastatin, ATP luminescence, 48 h; scaled: DMSO 0, geranylgeraniol control 100. actives 0.78% (n = 330,000). rescue of ATP level, % at 7.49 µM;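 active = mean ATP rescue above about 67%, or every replicate alone reaching that limit, limit read from the data, passing the limit was not always enough; inconclusive = no clear call, values can overlap the other calls; inactive = mean under the limit and some replicate under it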;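 also: myotubes were challenged with 10 µM simvastatin during compound exposure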
MITF TRPM1 HTS – activators of MITF-driven TRPM1 promoter reporter, primary screen, cell-based, SK-MEL-5, luciferase, single point; AID 588334, 2011; activation, % at 12.5 µM; actives 0.75% (n = 300,000); SK-MEL-5 TRPM1-promoter luciferase, 24 h; % of positive control, neutral wells = 0;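 active = mean activation of at least 80% with every replicate also reaching 80%; inconclusive = mean reaches 80% but some replicate falls short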;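 also: 0% = neutral control wells and 100% = parthenolide positive control wells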
The depositor's hits bear a star; ? = inconclusive; / = no result given; ! = repeats disagree. Rows were chosen to be rich in hits. Some 3% of all compounds tested hit in one or more screens of this group.

SMILES	esBAF inh	Wnt act	Statin myotox sup	MITF TRPM1 HTS
Cc1ccc(CC(=O)O/N=C(\N)c2ccccn2)cc1	15	40*	1	28
COC(=O)c1ccc(NC(=O)c2ccc(OC(C)=O)c(OC)c2)cc1	50*	-1	-17	49
Cc1cc(C)nc(/N=C(\N)Nc2ccc(C)c([N+](=O)[O-])c2)n1	-21	/	-40	/
O=C(CCN1C(=O)c2ccccc2C1=O)N1CCOCC1	-7	-3	-2	5
Cc1ccc(OCc2ccc(Br)cc2)c([N+](=O)[O-])n1	/	61*	/	/
CCOC(=O)C(C)On1c(-c2ccccc2)nc2ccc([N+](=O)[O-])cc21 (centres undefined)	/	/	/	99*
S=c1nc(-c2ccco2)[nH][nH]1	-4	/	96*	5
Cc1cc(C(=O)COc2ncnc3sccc23)c(C)n1C	55*	/	-32	55
CN(C)c1ccc(NC(=O)c2ccc(N3CCOCC3)nc2)cc1	51*	9	-9	32
Cc1ccc(S(=O)(=O)N(C)C[C@@H]2Oc3c(NC(=O)c4ccc(-c5nccs5)cc4)cccc3C(=O)N([C@@H](C)CO)C[C@@H]2C)cc1	-2	/	-21	/
COc1ccccc1NS(=O)(=O)c1cccc(NC(=O)c2nc3nc(C)cc(C)n3n2)c1	6	-2	126*	/
CO[C@H]1CN(C)C(=O)c2cc(NC(=O)NC(C)C)ccc2OC[C@H](C)N(CC2CC2)C[C@@H]1C	-4	/	-10	/
Cc1ccc2cc3cc(C(=O)N4CCCCC4C)oc3nc2c1 (centres undefined)	50*	/	-63	74
CC1CCC(NC(=O)C(=O)Nc2ccc3c(c2)OCO3)CC1 (centres undefined)	56*	32*	-1	63
O=c1[nH]c2ccc(NCc3ccc(OCc4ccccc4Cl)cc3)cc2[nH]1	27	8	64	83*
CN(C)CC(=O)Nc1ccc2c(c1)[C@@H]1C[C@H](CC(=O)NCc3ccc4c(c3)OCO4)O[C@H](CO)[C@@H]1O2	-3	/	-3	/
Cc1cccc(NC(=O)CCSc2ccccc2)c1C	/	52*	/	16
NC(=S)Nc1nc2ccccc2[nH]c1=O	/	4	/	/
CCOc1c(Cl)cc(C2NC(=O)NC(C)=C2C(=O)NCc2ccccc2)cc1OC (centres undefined)	50*	/	-23	31
CC(C)(C)S(=O)N1Cc2cc(C(=O)O)nc(-c3cccc(-c4cccc(F)c4)c3)c2[C@H]1CCO (some centres undefined)	-4	/	/	/
Cc1ccc2c(c1)sc1nc(=O)n(-c3cccc(Cl)c3)c(=O)n12	69*	/	4	103*
C=CCC(O)(CCN1CCCCC1)c1ccccc1 (centres undefined)	-3	/	88*	-2
CC(=O)NCCc1nc2ccccc2n1Cc1ccc(C)cc1	-9	-3	10	-10
O=C(N[C@H]1C=C[C@H](CC(=O)N2CCOCC2)O[C@H]1CO)c1ccccn1	6	/	-8	/
Cc1cc(C)n2nc(-c3ccsc3-n3c(C)ccc3C)cc2n1	-7	-7	-15	-19
SMILES	esBAF inh	Wnt act	Statin myotox sup	MITF TRPM1 HTS
CCOc1cccc(C(=O)NC(=S)Nc2ccc3c(c2)OCCO3)c1	?	-1	-28	103*
CCOC(=O)c1ccc(NC(=O)CCn2nnc3ccccc32)cc1	15	/	11	22
CCCC#Cc1cnc2c(c1)C(=O)N([C@@H](C)CO)C[C@H](C)[C@H](CN(C)C(=O)C1CCOCC1)O2	3	/	11	/
O=C(C[C@H]1C[C@H]2c3cc(NC(=O)C4CCOCC4)ccc3O[C@H]2[C@H](CO)O1)NCc1ccccn1	-5	/	2	/
Cc1ccc(NC(=O)C2CCN(C(=O)[C@@H]3Cc4ccccc4CN3)CC2)cc1	54*	7	0	37
Cc1cc2c(c(=O)n1C)C(Cc1ccccc1)C(C#N)=C(N)O2 (centres undefined)	50*	3	15	/
C[C@@H]1CCCCO[C@@H](CN(C)S(=O)(=O)c2ccc(Cl)cc2)[C@H](C)CN([C@@H](C)CO)C(=O)c2cc(N(C)C)ccc2O1	3	/	-29	/
CCc1ccccc1NC(=O)CCN1C(=O)C2CC=CCC2C1=O (centres undefined)	-5	-2	5	-2
C[C@@H]1CCCCO[C@@H](CN(C)CC2CCCCC2)[C@@H](C)CN([C@H](C)CO)C(=O)c2cc(NS(=O)(=O)c3ccc(F)cc3)ccc2O1	5	/	96*	/
Cc1ccc(O)c(CNc2ccccn2)c1	64*	/	112*	/
CCOC(=O)N1CCC(NC(=O)c2oc3c(F)cccc3c2C)CC1	50*	13	9	44
S=C(N/N=C/c1ccc(Br)cc1)N1CCCCC1	50*	-3	15	/
C[C@@H]1CN([C@@H](C)CO)C(=O)c2cc(NS(C)(=O)=O)ccc2O[C@@H](C)CCCCO[C@@H]1CN(C)Cc1ccc(C(F)(F)F)cc1	1	/	/	/
COc1cccc2cc(CC(=O)c3ccc(C)cc3C)c(=O)oc12	87*	14	-9	90*
COC(=O)C(F)(F)Sc1c(C)[nH]c2ccccc12	4	0	1	3
CC1CCCCC1NC(=O)/C=C/c1nc2ccccc2s1 (centres undefined)	/	25	/	67
COc1ccc(NC(=O)c2ccc(NC(=O)c3ccncc3)cc2)cc1	-2	-2	-63	3
Cc1c(C(=O)Nc2cccnc2)oc2ccc(Br)cc12	60*	1	-39	/
CN1CCN(C(=O)C2CCC(=O)N(CCc3cccc(F)c3)C2)CC1 (centres undefined)	/	-2	/	-15
CC(C)(C)c1cc(C(=O)Nc2ccccc2)ccn1	19	-3	/	/
Cc1ccnc(N2CCCC(C(=O)Nc3ccc(C)c(C)c3)C2)n1 (centres undefined)	12	7	-6	-13
Cc1ccc(C(=O)Nc2ccc(C(F)(F)F)n(C)c2=O)cc1	/	54*	/	23
COc1ccccc1NC(=O)CCCC(=O)OCC(=O)c1ccc(F)cc1	/	4	/	3
COc1cccc(S(=O)(=O)N[C@H]2CC[C@@H](CCn3cc(-c4ccccc4OC)nn3)O[C@@H]2CO)c1	-1	/	3	/
Cc1cc2ncn(C(=O)N3CCC(C)CC3)c2cc1C	54*	/	-3	48
SMILES	esBAF inh	Wnt act	Statin myotox sup	MITF TRPM1 HTS
C[C@@H]1CN([C@H](C)CO)C(=O)c2cccc(NC(=O)Nc3ccc(F)cc3)c2O[C@@H]1CN(C)S(=O)(=O)c1cn(C)cn1	8	/	-5	/
O=C(NCc1ccco1)c1ccc2c(=O)n(CC3CCCO3)c(=S)[nH]c2c1 (centres undefined)	-11	/	91*	-7
O=C(Nc1ccc(O)cc1)c1c(O)c2c([nH]c1=O)CCCC2	/	21	/	86*
O=C(C[C@H]1CC[C@H]2[C@@H](COC[C@H](O)CN2Cc2ccc(Oc3ccccc3)cc2)O1)N1CCc2ccccc2C1	16	/	27	/
C[C@H](CO)N1C[C@H](C)[C@@H](CN(C)C)Oc2ccc(NS(=O)(=O)c3ccc(F)cc3)cc2C1=O	4	/	-24	/
c1cc(-c2cccs2)nc(-c2cccs2)c1	/	-6	/	38

Screens as filed in PubChem BioAssay.
